According to PubChem BioAssay:
The source made the active and inactive calls.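 Rule for the calls, unless noted: active = inhibition at or above 50% at 10 µM; inactive = inhibition below 50%.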

Assays:
[1] = inhibitors of TNFa-induced NFkB p65 translocation, primary screen, imaging, HUVEC, MLSMR starter and 10KST1 sets (AID 438;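 active = inhibition above 20% together with a positive visual image hit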;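 note: compound added about 3h40 before a 20 min TNFalpha stimulation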;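 for inhibition: signal is the nuclear over cytoplasmic p65 intensity ratio per well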); settings: HUVEC TNFa-induced p65 nuclear translocation; cell count: measured here: nuclei count (cytotoxicity indicator), at 2.08 µM; inhibition: at 2 µM, stronger effect = higher value, 0% TNFa-plus-vehicle, 100% no-TNFa wells
[2] = inhibitors of mutant huntingtin aggregation, primary screen, imaging, exon1htt(103Q)mCFP cells, high-content imaging (AID 483;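 active = visual image review flags a hit and inhibition of aggregation exceeds 20%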;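 note: compound exposure lasted 3 days before fixation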;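 for nuclei count: percent of the per-plate median nuclei count of sample wells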); settings: exon1htt(103Q)mCFP cell line, aggregate imaging, at 2 µM; inhibition of aggregation: stronger effect = higher value; nuclei count: measured here: cell count, toxicity
[3] = inhibitors of E-selectin induction by TNFa, primary screen, imaging, HUVEC, immunofluorescence, MLSMR starter and 10KST1 sets (AID 487;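 active = visually confirmed hit in the image check and inhibition above 20%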;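 for inhibition: signal is fraction of cell area covered by stained E-selectin grains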;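 for nuclei count: 100% = median nuclei count of all wells on the same plate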); settings: HUVEC TNFalpha-induced E-selectin immunofluorescence imaging, at 2 µM; inhibition: stronger effect = higher value; nuclei count: measured here: cell number, toxicity
[4] = target: Voltage-gated potassium channel subunit beta-2 (Rattus norvegicus) (UniProt P62483); assay: KvBeta enzyme negative modulators, primary screen, biochemical, NADPH fluorescence (AID 622;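 active = fluorescence slope higher than the sample average by over 3 SD, cut at about -0.22 in these data, passing the limit was not always enough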;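 note: slope of raw intensity against log time taken from 70 to 1610 s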); settings: recombinant KvBeta, 4-cyanobenzaldehyde reduction, at 10 µM, stronger effect = higher value
[5] = target: Voltage-gated potassium channel subunit beta-2 (Rattus norvegicus) (UniProt P62483); assay: KvBeta positive modulators, primary screen, biochemical, NADPH fluorescence (AID 623;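 active = NADPH fluorescence slope more negative than the mean of all samples by about 3 SD, 99.7% confidence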;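 note: fluorescence intensity change per second fitted from 20 to 320 s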); settings: Recombinant KvBeta, NADPH fluorescence decrease slope, 10 min; at 10 µM; stronger effect = lower value
[6] = target: Alpha-2C adrenergic receptor (Homo sapiens) (UniProt P18825); assay: modulators of alpha2C/GIRK thallium flux, primary screen, cell-based, HEK293 alpha2C/GIRK1/2 (AID 624;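 active = fluorescence slope after compound addition differing from the mean of all screened samples at 99.7% confidence, in either direction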;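 note: slope of fluorescence ratio to pre-addition baseline per second over 15 to 24 s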); settings: thallium flux BTC fluorescence, at 10 µM, actives lie on both sides
[7] = inhibitors of Sendai virus-induced IRF3 signaling, primary screen, TLR/RLR signaling modifier project, cell-based, Sendai virus stimulus, luciferase, 10K MLSCN set (AID 602276); settings: HEK293 RL24 IRF3 luciferase reporter, at 10 µM, stronger effect = higher value;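 note: firefly luciferase from ISG56 promoter only with Renilla not read in this screen; 0% = Sendai virus plus DMSO and 100% = medium plus DMSO without virus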
[8] = inhibitors of poly I:C-induced TLR3 signaling, primary screen, cell-based, poly I:C stimulus, luciferase, 10K MLSCN set (AID 602277;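 active = inhibition of the reporter signal at or above 50%; inactive = inhibition below 50%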); settings: HEK293-TLR3 RL24 IRF3 luciferase reporter, at 10 µM, stronger effect = higher value

Chain of Voltage-gated potassium channel subunit beta-2 (Rattus norvegicus) (P62483 whole entry, looked up): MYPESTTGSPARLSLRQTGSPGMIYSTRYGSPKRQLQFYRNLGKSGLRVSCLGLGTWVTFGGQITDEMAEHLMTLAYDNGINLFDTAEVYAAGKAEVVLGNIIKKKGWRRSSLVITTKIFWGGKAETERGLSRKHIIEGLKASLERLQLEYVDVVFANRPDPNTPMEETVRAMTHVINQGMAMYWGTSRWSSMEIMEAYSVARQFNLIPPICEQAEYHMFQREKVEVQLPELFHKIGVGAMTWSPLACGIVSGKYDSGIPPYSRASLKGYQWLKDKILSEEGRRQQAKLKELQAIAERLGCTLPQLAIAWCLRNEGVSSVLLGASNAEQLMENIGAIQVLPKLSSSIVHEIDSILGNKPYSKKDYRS
Chain of Alpha-2C adrenergic receptor (Homo sapiens) (P18825 whole entry, looked up): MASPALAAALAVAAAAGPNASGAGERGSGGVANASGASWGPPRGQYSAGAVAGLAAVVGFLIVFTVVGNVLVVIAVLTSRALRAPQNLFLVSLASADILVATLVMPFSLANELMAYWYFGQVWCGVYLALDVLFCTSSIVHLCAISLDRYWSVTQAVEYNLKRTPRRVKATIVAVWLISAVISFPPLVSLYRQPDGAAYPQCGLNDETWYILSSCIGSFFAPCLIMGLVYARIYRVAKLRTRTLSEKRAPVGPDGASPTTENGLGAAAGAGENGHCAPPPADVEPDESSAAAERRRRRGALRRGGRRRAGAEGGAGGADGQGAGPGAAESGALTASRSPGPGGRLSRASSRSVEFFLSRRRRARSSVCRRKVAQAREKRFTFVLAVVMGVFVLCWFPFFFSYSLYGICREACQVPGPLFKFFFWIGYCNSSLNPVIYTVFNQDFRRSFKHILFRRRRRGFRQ

SMILES	cell count [1]	inhibition [1]	inhibition of aggregation [2]	nuclei count [2] [%]	inhibition [3]	nuclei count [3] [%]	fluorescence slope [4]	NADPH fluorescence slope [5]	slope [6]	inhibition [7]	inhibition [8]
Cc1c(C)c2ccc(OC3CCCCC3=O)cc2oc1=O (configuration not stated)	573	-9.2% (inactive)	-0.8% (inactive)	120	38.5% (inactive)	134	-0.175 (inactive)	-2e-05 (inactive)	0.0054 (inactive)	-2.48% (inactive)	-14.3% (inactive)
CCOC(=O)c1oc2c(CN3CCN(C)CC3)c(O)ccc2c(=O)c1-c1ccccc1OC	463	2.1% (inactive)	-44.9% (inactive)	86.2	-59% (inactive)	103	-0.61 (inactive)	8.1e-06 (inactive)	0.00673 (inactive)	9.7% (inactive)	20.2% (inactive)
CCOC(=O)c1sc2nc(NC(=O)COc3ccccc3)sc2c1C	715	-6.9% (inactive)	9.3% (inactive)	106	-12.6% (inactive)	105	-0.591 (inactive)	-1.3e-05 (inactive)	0.00688 (inactive)	-24% (inactive)	-40.4% (inactive)
COc1ccc(-n2c(Cc3cccn3C)nnc2SCC(=O)Nc2cccc(Cl)c2)cc1	583	36.1% (active)	22.4% (inactive)	85.2	1.8% (inactive)	116	-0.609 (inactive)	1.6e-05 (inactive)	0.00706 (inactive)	-2.83% (inactive)	19.5% (inactive)
Cc1cc(C)n2c(SCC(=O)Nc3cc(C)on3)nnc2n1	335	-14.1% (inactive)	2.1% (inactive)	71.2	3.6% (inactive)	100	-0.555 (inactive)	-2.2e-05 (inactive)	0.00561 (inactive)	11% (inactive)	22.4% (inactive)
CC(C)(C)c1cc(NS(=O)(=O)c2ccc3c(c2)OCCO3)on1	574	-2.4% (inactive)	5.3% (inactive)	104	-81.6% (inactive)	167	-0.586 (inactive)	-2.5e-06 (inactive)	0.0066 (inactive)	11.1% (inactive)	20.1% (inactive)
O=C(OCCN=C1NS(=O)(=O)c2ccccc21)C1CC(=O)N(c2ccc(Cl)cc2)C1 (configuration not stated)	354	2.7% (inactive)	-0.2% (inactive)	118	-44.7% (inactive)	107	-0.448 (inactive)	2.4e-05 (inactive)	0.00337 (inactive)	6.2% (inactive)	23.6% (inactive)
CC1Cc2ccccc2N1C(=O)COC(=O)Cn1nnc(-c2ccccc2)n1 (configuration not stated)	543	-9% (inactive)	-4.6% (inactive)	96.1	-39.7% (inactive)	123	-0.583 (inactive)	-4e-05 (inactive)	0.00555 (inactive)	11% (inactive)	34.2% (inactive)
Cc1noc(/C=C/N(C)C)c1S(=O)(=O)N1CCCC(C(=O)N2CCCCC2)C1 (configuration not stated)	709	9.1% (inactive)	-0.1% (inactive)	80.5	-79.5% (inactive)	117	-0.516 (inactive)	-3.8e-05 (inactive)	0.00526 (inactive)	7.18% (inactive)	28.7% (inactive)
O=C(COC(=O)CCc1c[nH]c2ccccc12)NC1CCS(=O)(=O)C1 (configuration not stated)	473	4.7% (inactive)	-7.7% (inactive)	101	-70.8% (inactive)	113	-0.57 (inactive)	-1.6e-05 (inactive)	0.00772 (inactive)	4.42% (inactive)	-2.03% (inactive)
O=C(NC1CCCCC1)C(c1ccc(Cl)cc1)N(C(=O)c1cnccn1)c1ccc2c(c1)OCO2 (configuration not stated)	694	3.4% (inactive)	21.6% (inactive)	93.8	-87% (inactive)	110	-0.392 (inactive)	-3.7e-05 (inactive)	0.00597 (inactive)	11.2% (inactive)	7.2% (inactive)
Cc1cccc(-n2nnnc2SCc2csc(-c3ccccc3)n2)c1	413	2.9% (inactive)	-8.3% (inactive)	125	-106% (inactive)	127	-0.502 (inactive)	-3.3e-05 (inactive)	0.00568 (inactive)	9.28% (inactive)	6.25% (inactive)
O=C(CCSc1ccccc1)Nc1ccc(S(=O)(=O)N2CCOCC2)cc1	381	5.2% (inactive)	8.5% (inactive)	105	-102% (inactive)	109	-0.53 (inactive)	-5.2e-06 (inactive)	0.00555 (inactive)	18.1% (inactive)	11.6% (inactive)
O=C(O)C1CC=CCC1C(=O)Nc1cccc(F)c1 (configuration not stated)	446	5.9% (inactive)	-9.5% (inactive)	112	0.8% (inactive)	116	-0.432 (inactive)	-2.5e-05 (inactive)	0.00329 (inactive)	10.2% (inactive)	31.8% (inactive)
Cc1cc(C)cc(NS(=O)(=O)c2ccc3[nH]c(=O)[nH]c3c2)c1	378	-5.5% (inactive)	2.4% (inactive)	112	-23.4% (inactive)	115	-0.392 (inactive)	4.9e-07 (inactive)	0.00328 (inactive)	16.1% (inactive)	36.9% (inactive)
COc1ccc(CCNc2oc(-c3ccco3)nc2C#N)cc1	560	15.1% (inactive)	0.7% (inactive)	103	35.2% (inactive)	84.1	-0.605 (inactive)	-3.5e-05 (inactive)	0.00388 (inactive)	-0.514% (inactive)	-18.9% (inactive)
COc1ccc(CNS(=O)(=O)c2ccc3oc(C(=O)O)c(C)c3c2)cc1	624	-4.4% (inactive)	-6% (inactive)	75.2	-31.4% (inactive)	114	-0.466 (inactive)	8.2e-05 (inactive)	0.00607 (inactive)	15.6% (inactive)	20.3% (inactive)
O=C(NCCCNC1CCCCC1)c1ccc(/C=N/O)nc1	221	2% (inactive)	-20.6% (inactive)	67.6	-97.6% (inactive)	108	-0.62 (inactive)	-1.9e-05 (inactive)	0.00681 (inactive)	7.85% (inactive)	23% (inactive)
COC(=O)C1=CN(C(C)C)C=C(C(=O)OC)C1c1cc2c(cc1Br)OCO2	386	8.1% (inactive)	10.8% (inactive)	104	-70.4% (inactive)	78.3	-0.365 (inactive)	2e-05 (inactive)	0.00637 (inactive)	5.71% (inactive)	11% (inactive)
CN(C)S(=O)(=O)c1ccc(S(=O)(=O)N(Cc2ccco2)Cc2ccccc2Cl)cc1	478	4% (inactive)	0.8% (inactive)	98.9	-58.4% (inactive)	99.8	-0.523 (inactive)	8.8e-06 (inactive)	0.00696 (inactive)	4.31% (inactive)	53.4% (active)
COc1ccc(CCNC(=O)c2cc(C(C)C)on2)cc1OC	825	9.2% (inactive)	-27% (inactive)	102	2.8% (inactive)	110	-0.567 (inactive)	-1.2e-05 (inactive)	0.00632 (inactive)	2.63% (inactive)	18.2% (inactive)
CCC(C)(C(=O)NC1CCCC1)N(Cc1cccs1)C(=O)Cc1cccs1 (configuration not stated)	698	-0.9% (inactive)	21% (inactive)	127	-7.8% (inactive)	112	-0.473 (inactive)	-0.000168 (inactive)	0.00631 (inactive)	14.4% (inactive)	44.6% (inactive)
COC(=O)c1ccccc1S(=O)(=O)N(CCCO)Cc1cc2c(C)ccc(C)c2[nH]c1=O	688	-5.1% (inactive)	-9% (inactive)	108	-55.4% (inactive)	120	-0.501 (inactive)	6.1e-06 (inactive)	0.00564 (inactive)	2.69% (inactive)	27.6% (inactive)
O=C(CC1Oc2ccccc2NC1=O)NCCCN1CCOCC1 (configuration not stated)	620	6.1% (inactive)	-1.6% (inactive)	112	24.8% (inactive)	100	-0.56 (inactive)	-1.9e-05 (inactive)	0.00542 (inactive)	8.81% (inactive)	38.3% (inactive)
Cc1ccccc1Cn1c(=O)c2c(nc3n2CCCN3Cc2ccccc2)n(C)c1=O	348	7.4% (inactive)	7.4% (inactive)	97.8	-25.1% (inactive)	120	-0.478 (inactive)	-7.4e-06 (inactive)	0.00418 (inactive)	22.9% (inactive)	19.5% (inactive)
COc1ccc(N(C)C(=O)CCS(=O)(=O)c2cccc3nonc23)cc1	704	-12.2% (inactive)	0.8% (inactive)	108	-32.3% (inactive)	118	-0.488 (inactive)	1.2e-05 (inactive)	0.00576 (inactive)	-4.78% (inactive)	-38.6% (inactive)
CSCC[C@@H](Nc1nc(-c2ccccc2)nc2c1oc1ccccc12)C(=O)O	322	1.9% (inactive)	-20.9% (inactive)	83.4	-92.1% (inactive)	123	-0.442 (inactive)	9.3e-06 (inactive)	0.00719 (inactive)	4.35% (inactive)	41% (inactive)
